Data on 113 compounds can be found in PubChem BioAssay AID488969 (Vanderbilt High Throughput Screening Facility, 2010).

SMILES strings stand for the structures. Over roughly 110,000 compounds, “z-score” has its median near -0.1; the highest 2% begin near 2. What follows is part of a selection rich in the highest values, with near analogues and random picks from the rest. Active and inactive are the calls of the source.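 The calls were made as follows: active = z-score in the third read window above 3 or below -3; inactive = the rest.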

The target in this assay is Metabotropic glutamate receptor 8 (Rattus norvegicus) (UniProt P70579). As to the kind of experiment: rat mGluR8 modulators via GIRK flux, primary screen, cell-based, thallium flux, HTS (AID 488969). The settings on record: HEK293 rat mGluR8, GIRK (G protein-gated inwardly rectifying potassium channel) thallium flux, FluoZin2; at 10 µM; stronger effect = higher value; submaximal glutamate (EC20) added with thallium.
Sequence of Metabotropic glutamate receptor 8 (Rattus norvegicus) (P70579 whole entry, looked up): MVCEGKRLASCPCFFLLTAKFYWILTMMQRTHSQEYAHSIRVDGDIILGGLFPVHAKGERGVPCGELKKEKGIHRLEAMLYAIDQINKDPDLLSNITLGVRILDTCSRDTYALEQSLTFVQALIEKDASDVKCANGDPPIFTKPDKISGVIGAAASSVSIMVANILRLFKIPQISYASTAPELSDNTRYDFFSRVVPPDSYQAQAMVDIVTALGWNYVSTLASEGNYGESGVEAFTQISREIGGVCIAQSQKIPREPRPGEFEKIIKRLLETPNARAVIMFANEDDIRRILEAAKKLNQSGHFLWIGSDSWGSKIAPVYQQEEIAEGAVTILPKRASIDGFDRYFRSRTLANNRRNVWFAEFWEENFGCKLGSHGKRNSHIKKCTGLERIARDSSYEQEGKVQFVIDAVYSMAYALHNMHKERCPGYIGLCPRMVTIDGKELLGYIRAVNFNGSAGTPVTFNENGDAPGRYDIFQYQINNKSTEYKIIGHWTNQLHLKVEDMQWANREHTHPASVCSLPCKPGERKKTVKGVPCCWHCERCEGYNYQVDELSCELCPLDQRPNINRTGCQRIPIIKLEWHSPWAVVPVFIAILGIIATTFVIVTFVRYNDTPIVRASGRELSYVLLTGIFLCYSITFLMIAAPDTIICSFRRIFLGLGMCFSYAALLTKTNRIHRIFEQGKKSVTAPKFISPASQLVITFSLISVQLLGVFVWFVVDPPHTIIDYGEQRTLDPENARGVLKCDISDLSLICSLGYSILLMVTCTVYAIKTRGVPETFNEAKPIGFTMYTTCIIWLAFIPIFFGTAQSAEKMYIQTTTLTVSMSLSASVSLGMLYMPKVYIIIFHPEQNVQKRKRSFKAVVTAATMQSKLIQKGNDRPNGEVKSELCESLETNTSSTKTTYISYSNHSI
`O=C(O)CC1C(=O)NCCN1Cc1ccc(F)c(F)c1` (stereo not drawn): the z-score was -0.183. As for `C=CCn1c(N)c(C(=O)Nc2ccccc2OC)sc1=S`, the figure is 0.333; as for `CCCC(=O)N1CC(=O)Nc2ccc(F)cc2C1c1ccccc1` (stereo not drawn), -0.534. As for `CCc1ccc2nc(N3C(=O)c4oc5ccccc5c(=O)c4C3c3ccc(OC)c(OC)c3)sc2c1` (stereo not drawn), the figure is -0.133. On to `CCCCN(CCCC)c1nc2ccccc2nc1C(C#N)C(=O)NCCCOC` (stereo not drawn), for which the z-score is 6.64 (active). Compound `CC(C)CCn1cnc2c(NCc3ccccc3)ncnc21` gave a z-score of 2.07.

In turn, `Cc1nc2cc(C(=O)OCC(=O)Nc3ccc(C#N)cc3)ccc2n1-c1ccccc1` had a z-score of -0.0383. For `CC(=O)Nc1nnc(C)s1`, the z-score was 3.66 (active). Regarding `COc1ccc(Cc2nnc(SCc3c(C)noc3C)n2C2CCCCC2)cc1OC`, the z-score is 0.045.

As to `O=[N+]([O-])c1ccc(Cl)c(S(=O)(=O)N2CCCCCC2)c1`, the z-score is -0.0418. As for `CCCn1c(C)cc(/C=C(\C#N)C(=O)OCC(=O)Nc2cccc(OC)c2)c1C`, the z-score is 3.42 (active). The same measure for `CN1CCN(/C(=N\S(=O)(=O)c2ccc(F)cc2)c2ccccc2)CC1`: -0.0184; for `Cn1c(C(=O)NCCCN2CCCCCC2)cc2c(=O)n(C)c3ccccc3c21`: 2.52. The same measure for `COc1ccc(N2CCN(C(=O)CCCn3c(=S)[nH]c4cc5c(cc4c3=O)OCO5)CC2)cc1`: -0.487; for `Cn1c(SCC(=O)Nc2ccc(N3CCOCC3)c(Cl)c2)nnc1-c1ccccc1`: -0.0676. As for `Cc1ccc(-c2n[nH]c(=S)n2/N=C/c2ccc(C)o2)cc1`, the figure is -1.27; as for `CC1CN=C(N(C(=O)Nc2ccccc2)c2ccc(S(=O)(=O)N3CCOCC3)cc2)S1` (stereo not drawn), 0.945; as for `O=C(CSc1cccc2cccnc12)OCC(=O)c1ccc(Br)cc1`, -0.113. On to `CCOc1cc(/C=N/NC(=O)CNc2ccc(C)cc2)ccc1OC(=O)c1ccccc1`, for which the z-score is 0.0308. The compound `CCN(CC)CCn1c(=S)[nH]c2ccccc2c1=O` had a z-score of -2.46.

On to `CCCCSc1nc(C)nc2c1c(=O)n(C)c(=O)n2C`, for which the z-score was -0.303.

Compound `O=C(N1CCN(c2ccccc2)CC1)C12CC3CC(CC(C3)C1)C2` returned a z-score of -0.202.

In the case of `Cc1ccc(C)c(NC(=S)c2ccccn2)c1`, the z-score was -0.333.

The compound `CC(Oc1ccc(Cl)cc1Cl)C(=O)N/N=C1\CCCc2ccccc21` (stereo not drawn) gave a z-score of 0.0705. As for `CCc1cccc(NC(=O)CSC2=NS(=O)(=O)c3ccccc32)c1`, the z-score is 3.52 (active). As for `CCn1c(-c2csc3ccccc23)n[nH]c1=S`, the figure is -0.273; as for `CC1CCCN(c2nc(-c3cccnc3)nc3scc(-c4ccccc4)c23)C1` (stereo not drawn), -0.0274; as for `CC(C)NS(=O)(=O)c1ccc(CCC(=O)Nc2ccc3c(c2)OCO3)cc1`, -0.224. As for `O=C(CCCCCN1C(=O)c2ccccc2C1=O)Nc1ccc(F)cc1`, the figure is -0.0499; as for `O=C(Nc1cnc2ccccn2c1=O)c1ccc(F)cc1`, -0.0283. Consider `CCc1nc(NCCCCCO)c2nnn(Cc3ccccc3F)c2n1`, for which the z-score was determined as -0.538. As for `CC1Cc2ccccc2N1C(=O)Cc1cccs1` (stereo not drawn), the figure is -0.395; as for `Cc1ccc(Cn2c(SCC(=O)N/N=C/c3ccc(C)o3)nc3ccccc32)cc1`, -0.169.

Regarding `C=CCNC(=O)C1CC(=O)N(c2ccc(OCC(=O)Nc3ccccc3)cc2)C1` (stereo not drawn), the z-score is 4.85 (active). `COC(=O)c1ccc(OC(=O)c2ccccc2F)cc1`: the z-score is 0.198. `COc1ccc(N2CCN(CCCNC(=O)Nc3ccccc3)CC2)cc1` yielded a z-score of 0.121. The compound `O=C(O)c1ccc(NC(=S)NC(NC(=O)c2ccco2)C(Cl)(Cl)Cl)cc1` (stereo not drawn) gave a z-score of -0.0488. Consider `O=C(O)CCCC(=O)Nc1ccc(Br)cc1`, for which the z-score was 0.0741. As to `CCS(=O)(=O)N1CCN(c2ccc(Cl)cc2[N+](=O)[O-])CC1`, the z-score was 0.325.

`C=CCSc1[nH]c(=O)cc(C)c1C(N)=O` registered a z-score of 0.533. As for `CC(=O)c1cccc(NC(=S)NC(=O)c2cccc(C)c2)c1`, the figure is 7.49 (active); as for `COc1ccc(OC)c(C(=O)COC(=O)C2CC3CCCC(C2)C3=O)c1` (stereo not drawn), 1.3; as for `COc1ccccc1NC(=O)c1ccc(N)cc1`, 0.511. The same measure for `COc1ccc(C(=O)NC(=S)N2CC(C)OC(C)C2)cc1` (stereo not drawn): 0.0339. The same measure for `COc1cnc(-c2ccccc2)nc1Oc1cccc(C)c1C`: -0.012; for `CCC(=O)Nc1ccc2c(c1)ncn2-c1ccccc1`: 0.261; for `CCOC(=O)c1[nH]cnc1C(=O)NC1CCCCC1`: -0.225. As for `Cc1ccc(C(=O)N/N=C/C2=Cc3ccccc3OC2C)cc1` (stereo not drawn), the z-score was 3.08 (active).

As to `Cn1c(-c2ccccc2O)cc2ccccc21`, the z-score was 0.085. As for `CC(C)NC(=O)NC(=O)COc1ccc(Br)cc1Br`, the figure is -0.136; as for `COc1cc(/C=C2/C(=O)N(c3ccccc3)N=C2C)ccc1OS(=O)(=O)c1ccccc1`, -0.322; as for `Clc1cccc(-c2cc3nc4c(c(N5CCNCC5)n3n2)CCCC4)c1`, 2.71. As for `COc1ccc(CC(=O)N(c2ccccc2)c2nc(C)cs2)cc1`, the figure is -0.721. In turn, `CCOC(=O)c1sc(/N=C/c2c(C)[nH]n(-c3ccccc3)c2=O)c(C#N)c1C` displayed a z-score of -0.156.

As to `CSc1ccccc1NC(=O)COc1ccc(Cl)cc1Cl`, the z-score was -0.15.

For the compound `CC1(C)Cc2c(sc3[nH]c(=S)n(Cc4ccccc4)c(=O)c23)CO1`, the z-score was 14.5 (active). In the case of `CS(=O)(=O)N(CC(=O)NCc1ccco1)c1cc(C(F)(F)F)ccc1Cl`, the z-score is 0.181. For `COC(=O)c1ccc(-n2c(C)cc(C(=O)CSc3ccc(NC(C)=O)cc3)c2C)cc1`, the z-score was 3.5 (active). In turn, `CCCNc1cc(C)c(C#N)c2nc3ccccc3n12` yielded a z-score of -1.34.

In the case of `N#CC1=C(SCC(=O)NCc2ccccc2)NC(=O)CC1c1ccco1` (stereo not drawn), the z-score is 1.77. The compound `O=S(=O)(c1cccc(NC(=S)N2CCN(c3ccccc3)CC2)c1)C(F)F` registered a z-score of -0.245. As for `C=CCn1c(SCC(=O)NCCc2ccccc2)nnc1C(C)NC(=O)c1cccs1` (stereo not drawn), the figure is 0.0814; as for `CCOC(=O)c1oc2ccc(S(=O)(=O)n3nc(-c4ccc(Cl)cc4)cc3N)cc2c1C`, -0.324; as for `CCc1nnc(NC(=O)C2COc3ccccc3O2)s1` (stereo not drawn), 0.0066. For the compound `O=C(COCC(=O)N/N=C/c1ccccc1F)N/N=C/c1ccccc1F`, the z-score is -0.201. As for `Cc1ccc(OCCCNC2CCCC2)cc1`, the figure is -0.0441; as for `Cc1cc(C)nc(-n2nc(C)cc2NC(=O)CNC(C)c2ccccc2)n1` (stereo not drawn), 0.124; as for `OCCCc1nc2n(n1)C(c1cccs1)C=C(c1ccccc1)N2` (stereo not drawn), 2.68. As for `Cc1cc(C)c(NC(=O)c2ccc(S(=O)(=O)N(C)C)cc2)c(C)n1`, the figure is -1.73.

Take `COc1ccc(-c2nc3c(c(=O)n(C)c(=O)n3C)n2CC2CC(c3ccccc3)=NO2)cc1OC` (stereo not drawn): the z-score turned out to be 2.08. For `COC(=O)C(NC(=O)c1ccco1)(Nc1cc(C)ccn1)C(F)(F)F` (stereo not drawn), the z-score stood at 0.329. In the case of `Fc1cccc2sc(Nc3nnc(-c4ccccc4)o3)nc12`, the z-score was 17.1 (active). For the compound `Cc1cccc(S(=O)(=O)Nc2cccc3c2C(=O)c2ccccc2-3)c1`, the z-score was 8.14 (active). The same measure for `CC(=O)C1=C(C)NC(SCc2cccc3ccccc23)=C(C#N)C1c1ccco1` (stereo not drawn): 0.063; for `C=CCSc1nnc(NC(=O)c2cccc(S(=O)(=O)N(C)c3ccccc3)c2)s1`: 0.542.

As for `Cc1ccc(-c2cn(-c3ccccc3)c(SCC(=O)NC3CCS(=O)(=O)C3)n2)cc1C` (stereo not drawn), the z-score was 3.44 (active). On to `Cn1c(Cc2csc(N)n2)nnc1SCC(=O)NCc1ccccc1`, for which the z-score is 0.898. As for `CN(C)c1cccc(NC2=CC(=[N+]3CCOCC3)CC(C)(C)C2)c1`, the z-score stood at 0.942. In the case of `COC(=O)c1ccc(Cl)c(NC(=O)CN2CCOCC2)c1`, the z-score amounted to 0.185.

As for `COc1ccc(C(=O)NC(=S)NC(C)C)cc1Br`, the z-score was 1.79. As for `OC(COc1ccc(OCC(O)CN2CCCCCC2)cc1)CN1CCCCCC1` (stereo not drawn), the figure is -0.0132; as for `CCCn1nc(-c2ccccc2)c2nc3ccccc3nc21`, 0.0864.

For the compound `CC1CCN(C(=O)Cn2c(=O)n(Cc3ccc4c(c3)OCO4)c(=O)c3ccccc32)CC1`, the z-score was -1.65.

In the case of `Cc1cccc(NC(=O)COC(=O)c2ccc3c(=O)n4c(nc3c2)CCC4)c1`, the z-score was determined as 2.19.

The compound `O=C(NNS(=O)(=O)c1cccc(Cl)c1Cl)c1cccc(S(=O)(=O)N2CCOCC2)c1` showed a z-score of -0.174. For `COC(=O)c1ccc(C)c(NC(=O)Cc2coc3cc(OC)ccc23)c1`, the z-score was 0.022. As for `COCCNC(=O)CN(C(=O)CCC(=O)Nc1cc(C)on1)c1cccc(C)c1C`, the figure is -0.171. As for `O=S(=O)(c1ccc2ccccc2c1)N1CCC(c2nc(-c3ccncc3)no2)CC1`, the figure is 0.107; as for `CCc1cc2c(=O)c(Oc3ccccc3)c(C)oc2cc1O`, 0.432. As for `O=C(COc1ccc(OCc2ccccc2)cc1)NC1CCOC1=O` (stereo not drawn), the figure is -0.0067; as for `Cn1c(NC(=O)c2ccco2)cc(=O)n(C)c1=O`, -0.188; as for `O=C(CC1Oc2ccccc2NC1=O)NC1CC1` (stereo not drawn), 2.19. For `Cc1cccc(-n2c(O)c(C=NCc3ccccn3)c3ccccc3c2=O)c1`, the z-score is -0.159. Turning to `CC(=O)Nc1ccc(S(=O)(=O)NNC(=O)c2ccc(C)cc2)cc1`, the z-score was -0.161.

For the compound `Nc1nc2c(F)cccc2s1`, the z-score is -0.0918. In turn, `CCOc1ccccc1OCCCC(=O)Nc1sccc1C(N)=O` registered a z-score of 0.813. The compound `CCCc1nc2sc3c(=O)n(N)cnc3c2c2c1CCCC2` displayed a z-score of -0.191. As for `CCOc1ccccc1Nc1ncccc1C(=O)N1CCCC1`, the figure is 1.1. In the case of `O=C(NCc1ccc(Cl)cc1)C1C2C=CC3(CN(Cc4cccnc4)C(=O)C13)O2` (stereo not drawn), the z-score is 0.82. On to `CCOC(=O)Cn1c(=N)n(Cc2ccccc2F)c2ccccc21`, for which the z-score is 3.72 (active).

On to `COCCNC(=O)Cn1ncc2ccsc2c1=O`, for which the z-score was 2.25. As for `CCc1cccc(CC)c1NC(=O)CSc1nnc(C(C)C)n1CC`, the figure is 0.342; as for `c1ccc2c(N3CCCCC3)nc(N3CCCC3)nc2c1`, 0.2. In turn, `Cc1ccc(/C=C2/NC(=O)N(Cc3ccccc3)C2=O)s1` showed a z-score of -0.0544.

`CCOc1ccccc1NC(=O)c1cc(S(=O)(=O)N2CCC3(CC2)OCCO3)ccc1F`: the z-score stood at -0.432. The same measure for `CN1CCN(c2ccccc2NC(=O)COc2ccccc2)CC1`: -0.109. In turn, `O=C(O)Cn1ccnc1` came in with a z-score of -0.327. Regarding `Cc1cccc(-c2nnc(SCC(=O)N3c4ccccc4CCc4ccccc43)n2C)c1`, the z-score was -0.366.

For the compound `CC(C)Oc1cccc(C(=O)NC(=S)N2CCN(c3ccc(C(F)(F)F)cc3[N+](=O)[O-])CC2)c1`, the z-score was 6.72 (active). The compound `O=C(CSc1nc(-c2ccccc2)c(-c2ccccc2)[nH]1)NCc1ccco1` displayed a z-score of -0.317. As for `CC1=NNC(=O)C1CCC(=O)N/N=C/C(Br)=C/c1ccccc1` (stereo not drawn), the figure is -0.0952; as for `O=C(c1ccccc1)c1ccc(OCCCCN2CCCCC2)cc1`, -0.455; as for `CCN1CCN(CCn2c(=S)[nH]c3ccccc3c2=O)CC1`, 0.66.
